Here are results for five compounds from PubChem BioAssay.

A short description of test [1]: antimalarial activity against Dd2 strain (AID 2302;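 active = growth inhibition above 50% at the single 2 µM test dose, taken to imply half-maximal potency below 2 µM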;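 note: 0% = DMSO untreated growth and 100% = chloroquine plus artemisinin killed control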). The note with it: P. falciparum Dd2 in RBCs, LDH growth readout, 72 h; at 2 µM; stronger effect = higher value.
A short description of test [2]: human hepatoma cell viability loss – ATP luminescence, cytotoxicity control for P. falciparum antimalarial project, primary screen (AID 2303;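 active = inhibition above 50%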;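 note: 0% = DMSO wells and 100% = digitonin-killed cells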). The note with it: HepG2 viability, 24-48 h, at 10 µM, stronger effect = higher value.
Test [3] has as its target L-lactate dehydrogenase (Plasmodium falciparum (isolate CDC / Honduras)) (UniProt Q27743). As to the kind of experiment: PfLDH activity inhibition – cell lysate, 3D7 strain, counter-screen for P. falciparum growth inhibition project (AID 2304).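 Note: 0% = vehicle and 100% = reference inhibitor.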 The note with it: P. falciparum 3D7 crude extract, LDH APAD/NBT absorbance; at 2 µM; stronger effect = higher value. (The purpose of a counterscreen is to sort out artefacts and off-target activity.)

A short description of test [4]: inhibition of 3D7 malaria parasite growth – strain 3D7 (AID 2306).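 Note: 0% = DMSO wells and 100% = chloroquine plus artemisinin control wells.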 The note with it: P. falciparum 3D7 erythrocytic growth, LDH absorbance, 72 h; at 2 µM; stronger effect = higher value.
For test [5], the target named is Calcium-dependent protein kinase 1 (Plasmodium falciparum (isolate 3D7)) (UniProt P62344). As to the kind of experiment: PfCDPK1 kinase inhibitors, biochemical, TCAMS library (AID 1159585; cut-off not given, nearly all actives have IC50 up to about 0.98 µM;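 note: inhibitors leave more ATP so luminescence rises with inhibition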). The note with it: recombinant PfCDPK1, Kinase-Glo ATP depletion luminescence.
Test [6] concerns the target Plasmodium falciparum protein kinase 6 (PK6, PF3D7_1337100) (UniProt Q8IDW1). As to the kind of experiment: PfPK6 kinase inhibitors, biochemical, TCAMS library (AID 1159586). The note with it: recombinant PfPK6, Kinase-Glo ATP depletion luminescence. On the technique in general: In Kinase-Glo more light means more ATP remaining.
In test [7] the target is Protein kinase 7 (PK7), Plasmodium falciparum 3D7 (PF3D7_0213400) (UniProt Q7YTF7). As to the kind of experiment: inhibition of Plasmodium PK7 catalytic activity – biochemical, TCAMS antimalarial set, Kinase-Glo luminescence (AID 1159587). The note with it: recombinant PfPK7, Kinase-Glo ATP depletion luminescence.
Test [8] has as its target Calcium-dependent protein kinase 4 (Plasmodium falciparum (isolate 3D7)) (UniProt Q8IBS5). As to the kind of experiment: PfCDPK4 kinase inhibitors, biochemical, TCAMS library (AID 1159588; cut-off not given, nearly all actives have IC50 up to about 0.91 µM). The note with it: recombinant PfCDPK4, Kinase-Glo ATP depletion luminescence.
Test [9] can be described thus: P. berghei load reduction in hepatocytes – cell-based, HepG2, luciferase luminescence, HepG2 viability, primary screen (AID 624349; in the data active = parasite load remaining mostly below about 12%, no sharp cut-off; inactive = mostly above about 10%;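 note: 100% = mean of DMSO negative control wells on the same plate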). The note with it: P. berghei liver stage in HepG2, luciferase luminescence, concentration not given here; parasite load remaining: stronger effect = lower value; viability: measured here: HepG2 viability without parasites.
The subject of test [10] is Hepatitis C virus NS3 helicase. As to the kind of experiment: blockers of NS3h binding to ssDNA – biochemical, fluorescence polarization, LOPAC1280 library, primary screen (AID 687035; in the data active = inhibition above about 37%). The note with it: Purified HCV NS3 helicase, Cy5-dT15 ssDNA binding fluorescence polarization; stronger effect = higher value; concentration not given here. A general note: In fluorescence polarisation assays a small probe gives low polarisation when free and higher when bound to something large.

The nature of test [11]: compounds altering Cy5-DNA-NS3h complex signal – biochemical, LOPAC1280, artefact control for HCV NS3 helicase inhibitor project (AID 687037). The note with it: Cy5-DNA-NS3h complex fluorescence interference counterscreen.
The nature of test [12]: signal quenchers or enhancers, Cy5 substrate/SSB – biochemical, NIH Clinical Collection, E. coli SSB, artefact control for HCV NS3 helicase inhibitor project (AID 743268). The note with it: Cy5-oligo bound E. coli SSB, fluorescence interference.
For test [13], the system named is Hepatitis C virus NS3 helicase. As to the kind of experiment: blockers of NS3h binding to DNA – biochemical, fluorescence polarization, NIH Clinical Collection, primary screen (AID 743270). The note with it: NS3 helicase binding to Cy5-dT15 DNA, stronger effect = higher value, concentration not given here.
In test [14] the target is Single-stranded DNA-binding protein (Escherichia coli (strain K12)) (UniProt P0AGE0). As to the kind of experiment: SSB-ssDNA binding inhibitors – biochemical, fluorescence polarization, NIH Clinical Collection, counter-screen for HCV NS3 helicase inhibitor project (AID 743271; in the data active = inhibition above about 28%). The note with it: E. coli SSB-DNA binding, stronger effect = higher value, concentration not given here.

The nature of test [15]: compounds distorting NS3 helicase fluorescence signal – biochemical, NIH Clinical Collection, artefact control for HCV NS3 helicase inhibitor project (AID 743272).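 Note: HCV NS3 helicase with a Cy5 labelled single stranded DNA probe.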 The note with it: fluorescence interference counterscreen, HCV NS3 helicase assay; stronger effect = lower value.
For test [16], the system named is Neuropilin-2 / VEGF-C interaction (human). As to the kind of experiment: small molecules blocking Neuropilin-2/VEGF-C interaction – biochemical, microplate binding format, z-score (AID 743281). The note with it: microplate NRP2/VEGF-C binding assay; stronger effect = lower value.
Test [17] in a line: modulation of C. elegans fzo-1 (AID 1259413).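 Note: fzo-1 mutant C. elegans worms in liquid wells.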 The note with it: C. elegans fzo-1 modulator screen, mean read-out; stronger effect = higher value.
Test [18] is described as follows: EMT-state selective cytotoxicity in co-culture – imaging, PC-3E GFP, TEM4-18 mCherry, primary screen (AID 1345086;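 active = compounds killing one labelled cell type while sparing the other, by normalised counts and ratio limits, not self-fluorescent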;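 note: cells exposed to compound for 72 h before imaging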;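 for red/green cell ratio (normalised): normalised mesenchymal count divided by normalised epithelial count so high means epithelial killing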). The note with it: PC-3E GFP / TEM4-18 mCherry co-culture, imaging cell counts, at 1 µM.
A short description of test [19]: viability loss in pontine glioma line – cell-based, JHH-DIPG-1, MIPE4.0, CellTiter-Glo, qHTS, dose response (AID 1347062; cut-off not given, nearly all actives have AC50 up to about 27 µM;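 note: cells exposed to compound for two days before readout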). The note with it: JHH-DIPG-1 viability, CellTiter-Glo ATP luminescence.
A short description of test [20]: viability loss in pontine glioma line – cell-based, SU-DIPG-IV, MIPE4.0, CellTiter-Glo, qHTS, dose response (AID 1347063; cut-off not given, nearly all actives have AC50 up to about 30 µM;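 note: compound exposure lasted 48 hours before the viability readout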). The note with it: CellTiter-Glo ATP luminescence.
A short description of test [21]: viability loss in pontine glioma line – cell-based, SU-DIPG-XXV, MIPE5.0, CellTiter-Glo, qHTS, dose response (AID 1347065; cut-off not given, nearly all actives have AC50 up to about 26 µM;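 note: cells exposed to compound for 48 hours before ATP readout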). The note with it: CellTiter-Glo ATP luminescence.
Test [22] is described as follows: JHH-DIPG-1 glioma cell viability, MIPE5.0 library, CellTiter-Glo luminescence, qHTS (AID 1347067; cut-off not given, nearly all actives have AC50 up to about 26 µM;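 note: cells exposed to compound for 48 hours before readout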). The note with it: JHH-DIPG-1 glioma viability, CellTiter-Glo ATP luminescence.
Test [23] can be described thus: growth inhibition of DIPG cells – cell-based, MIPE5.0 library, qHTS (AID 1347068; cut-off not given, nearly all actives have IC50 up to about 30 µM). The note with it: SU-DIPG-XXV viability.
A short description of test [24]: compounds altering HSF1 focus formation in cells – imaging, Selleck Cancer Library (AID 1347162; in the data active = plate-normalised HSF1 focus index below about 0.46). The note with it: human cells, HSF1 nuclear foci imaging, at 10 µM; SSMD: measured here: HSF1 foci SSMD mean; cell count: measured here: cell number; plate-normalised HSF1 focus index: stronger effect = lower value.
A short description of test [25]: blockers of cellular phospholipid synthesis – cell-based, LOPAC library, screen 4, primary screen (AID 1347384). The note with it: animal cells, phospholipid biosynthesis inhibition screen; at 10 µM.
Test [26] can be described thus: MELAS cybrid and Rieske KO viability enhancers – cell-based, MELAS cybrids, Rieske KO mouse fibroblasts, CellTiter-Glo, primary screen (AID 1508586;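 active = mean z-score across replicates of 1.96 or higher in either the MELAS or the Rieske mutant cell line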;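 note: z relative to plate mean and SD of compound and empty wells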). The note with it: low glucose.
For test [27], the target named is NAD(+) hydrolase SARM1 (Homo sapiens) (UniProt Q6SZW1). As to the kind of experiment: blocking NAD cleavage by SARM1 SAM-TIR – cell lysate, NAD-Glo luminescence (AID 1508614;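 active = compound whose remaining NAD level is above about 45 nM, limit read from the data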;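 note: higher remaining NAD means stronger inhibition of SARM1 NADase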). The note with it: SAM-TIR HEK293T lysate NADase, at 1 µM, stronger effect = higher value.
Test [28] is described as follows: galactose survival enhancers in mitochondrial complex I cybrids – cell-based, galactose medium, ATP luminescence, primary screen (AID 1645843;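 active = z-score of at least 1.8 in each of two replicates, scored against plate mean and spread of sample wells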;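 note: positive z means more ATP and so rescue of galactose-driven cybrid death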). The note with it: complex I mutant cybrid cells, 72 h, stronger effect = higher value.
The subject of a further test is F380Y. As to the kind of experiment: BK channel mutant inhibitors and activators – cell-based, U2OS BacMam, thallium flux, beta subunits, selectivity assay, profiling panel (AID 1259406;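 active = thallium flux through the channel raised or lowered by more than 3 SD from vehicle-only wells, actives on both sides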;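 note: initial slope of Thallos dye fluorescence rise after thallium is added; log ratio against the mean of 0.3% DMSO vehicle wells on the same plate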). The note with it: U2OS BacMam BK variants, at 30 µM.
Another test deals with F380Y/beta1. Described as above. The note with it: U2OS BacMam BK variants, at 30 µM.
The subject of another test is F380Y/beta2Delta. The description is as above. The note with it: U2OS BacMam BK variants, at 30 µM.
In the next test the test system is F380Y/beta4. Described as above. The note with it: U2OS BacMam BK variants, at 30 µM.
Test [29] addresses Calcium-activated potassium channel subunit alpha-1 (Homo sapiens) + Leucine-rich repeat-containing protein 26 (Homo sapiens) (UniProt Q12791+Q2I0M4). The test is described as above. The note with it: U2OS BacMam BK variants, F380Y/Slo1WT/gamma1, at 30 µM.
In the next test the test system is R275C. The test is described as above. The note with it: U2OS BacMam BK variants, at 30 µM.
A further test deals with R275C/beta1. The description is as above. The note with it: U2OS BacMam BK variants, at 30 µM.
The test system of another test is R275C/beta2Delta. The description is as above. The note with it: U2OS BacMam BK variants, at 30 µM.
Another test deals with R275C/beta4. Described as above. The note with it: U2OS BacMam BK variants, at 30 µM.
In a further test the test system is R275C/Slo1WT/beta2. The description is as above. The note with it: U2OS BacMam BK variants, at 30 µM.

Each structure is given as a SMILES string. “And” between values parts separate entries of the source, which are not always exact repeats. Identical values can stand only once. Inconclusive results are not listed. For some assays here: Entries with a potency or affinity are not part of this list. The source made the active and inactive calls. Unless noted, the rule behind the calls is not given here.

Chain of L-lactate dehydrogenase (Plasmodium falciparum (isolate CDC / Honduras)) (Q27743 whole entry, looked up): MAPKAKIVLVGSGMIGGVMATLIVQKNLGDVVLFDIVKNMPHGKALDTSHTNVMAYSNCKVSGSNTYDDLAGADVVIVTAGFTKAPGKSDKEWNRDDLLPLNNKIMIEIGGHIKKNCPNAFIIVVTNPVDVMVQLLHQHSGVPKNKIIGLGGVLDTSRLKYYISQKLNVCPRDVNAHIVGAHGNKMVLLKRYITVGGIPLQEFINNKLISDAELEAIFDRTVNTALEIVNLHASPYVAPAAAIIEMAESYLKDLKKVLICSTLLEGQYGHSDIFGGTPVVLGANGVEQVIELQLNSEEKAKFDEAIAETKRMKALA
Chain of Calcium-dependent protein kinase 1 (Plasmodium falciparum (isolate 3D7)) (P62344 whole entry, looked up): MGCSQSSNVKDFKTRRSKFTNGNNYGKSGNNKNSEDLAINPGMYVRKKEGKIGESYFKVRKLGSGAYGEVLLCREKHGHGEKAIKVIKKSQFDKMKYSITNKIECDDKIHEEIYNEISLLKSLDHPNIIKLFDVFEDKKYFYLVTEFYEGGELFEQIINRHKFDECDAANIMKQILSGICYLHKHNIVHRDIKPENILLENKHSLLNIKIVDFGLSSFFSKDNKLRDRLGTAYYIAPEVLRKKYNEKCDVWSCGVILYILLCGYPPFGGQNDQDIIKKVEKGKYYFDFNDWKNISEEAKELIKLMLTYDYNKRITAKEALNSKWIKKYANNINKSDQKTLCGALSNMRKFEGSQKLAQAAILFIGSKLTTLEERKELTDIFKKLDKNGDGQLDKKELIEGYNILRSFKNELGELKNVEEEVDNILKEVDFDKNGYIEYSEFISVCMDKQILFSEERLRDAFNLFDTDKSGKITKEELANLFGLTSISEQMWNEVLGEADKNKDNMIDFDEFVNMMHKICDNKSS
Chain of Plasmodium falciparum protein kinase 6 (PK6, PF3D7_1337100) (Q8IDW1 1-305): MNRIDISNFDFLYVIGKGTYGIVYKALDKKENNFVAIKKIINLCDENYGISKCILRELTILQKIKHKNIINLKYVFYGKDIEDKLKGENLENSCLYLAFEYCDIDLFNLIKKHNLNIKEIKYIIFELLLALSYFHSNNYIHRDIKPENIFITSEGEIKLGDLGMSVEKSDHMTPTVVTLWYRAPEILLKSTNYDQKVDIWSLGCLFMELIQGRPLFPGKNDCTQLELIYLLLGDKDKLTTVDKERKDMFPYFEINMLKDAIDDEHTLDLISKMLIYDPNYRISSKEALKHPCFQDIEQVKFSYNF
Chain of Protein kinase 7 (PK7), Plasmodium falciparum 3D7 (PF3D7_0213400) (Q7YTF7 1-343): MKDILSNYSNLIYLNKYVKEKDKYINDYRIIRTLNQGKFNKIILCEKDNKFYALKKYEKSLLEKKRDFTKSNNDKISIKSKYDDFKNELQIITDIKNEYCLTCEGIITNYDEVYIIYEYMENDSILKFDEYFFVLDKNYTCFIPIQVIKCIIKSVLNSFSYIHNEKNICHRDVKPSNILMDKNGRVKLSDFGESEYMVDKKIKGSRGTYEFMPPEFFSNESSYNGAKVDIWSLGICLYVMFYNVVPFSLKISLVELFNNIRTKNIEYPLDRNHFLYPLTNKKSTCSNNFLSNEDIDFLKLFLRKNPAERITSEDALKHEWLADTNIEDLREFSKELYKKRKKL
Chain of Calcium-dependent protein kinase 4 (Plasmodium falciparum (isolate 3D7)) (Q8IBS5 whole entry, looked up): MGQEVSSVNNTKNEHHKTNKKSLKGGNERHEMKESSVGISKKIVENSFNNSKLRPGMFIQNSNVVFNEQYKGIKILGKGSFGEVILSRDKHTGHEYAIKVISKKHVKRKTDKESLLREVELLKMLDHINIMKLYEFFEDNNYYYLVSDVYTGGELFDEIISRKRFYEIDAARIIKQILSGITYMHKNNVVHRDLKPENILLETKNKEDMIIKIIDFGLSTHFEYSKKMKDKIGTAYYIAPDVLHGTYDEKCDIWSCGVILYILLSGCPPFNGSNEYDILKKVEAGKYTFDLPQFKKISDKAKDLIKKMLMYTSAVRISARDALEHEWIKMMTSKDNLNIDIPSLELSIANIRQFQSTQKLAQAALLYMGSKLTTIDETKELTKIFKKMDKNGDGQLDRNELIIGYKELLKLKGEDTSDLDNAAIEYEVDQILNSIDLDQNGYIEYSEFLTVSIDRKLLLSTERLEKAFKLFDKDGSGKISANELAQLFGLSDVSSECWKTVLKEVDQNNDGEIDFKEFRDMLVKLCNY
Chain of Calcium-activated potassium channel subunit alpha-1 (Homo sapiens) + Leucine-rich repeat-containing protein 26 (Homo sapiens) (Q2I0M4 whole entry, looked up, one chain of several): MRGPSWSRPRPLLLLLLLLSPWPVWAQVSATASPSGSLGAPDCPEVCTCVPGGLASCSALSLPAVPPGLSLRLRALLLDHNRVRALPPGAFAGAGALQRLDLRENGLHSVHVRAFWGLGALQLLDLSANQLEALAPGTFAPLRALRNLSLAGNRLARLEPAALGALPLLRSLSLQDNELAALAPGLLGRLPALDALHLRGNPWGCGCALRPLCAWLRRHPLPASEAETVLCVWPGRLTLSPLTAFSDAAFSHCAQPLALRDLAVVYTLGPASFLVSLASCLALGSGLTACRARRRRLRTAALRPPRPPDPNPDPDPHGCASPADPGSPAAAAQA
Chain of NAD(+) hydrolase SARM1 (Homo sapiens) (Q6SZW1 whole entry, looked up): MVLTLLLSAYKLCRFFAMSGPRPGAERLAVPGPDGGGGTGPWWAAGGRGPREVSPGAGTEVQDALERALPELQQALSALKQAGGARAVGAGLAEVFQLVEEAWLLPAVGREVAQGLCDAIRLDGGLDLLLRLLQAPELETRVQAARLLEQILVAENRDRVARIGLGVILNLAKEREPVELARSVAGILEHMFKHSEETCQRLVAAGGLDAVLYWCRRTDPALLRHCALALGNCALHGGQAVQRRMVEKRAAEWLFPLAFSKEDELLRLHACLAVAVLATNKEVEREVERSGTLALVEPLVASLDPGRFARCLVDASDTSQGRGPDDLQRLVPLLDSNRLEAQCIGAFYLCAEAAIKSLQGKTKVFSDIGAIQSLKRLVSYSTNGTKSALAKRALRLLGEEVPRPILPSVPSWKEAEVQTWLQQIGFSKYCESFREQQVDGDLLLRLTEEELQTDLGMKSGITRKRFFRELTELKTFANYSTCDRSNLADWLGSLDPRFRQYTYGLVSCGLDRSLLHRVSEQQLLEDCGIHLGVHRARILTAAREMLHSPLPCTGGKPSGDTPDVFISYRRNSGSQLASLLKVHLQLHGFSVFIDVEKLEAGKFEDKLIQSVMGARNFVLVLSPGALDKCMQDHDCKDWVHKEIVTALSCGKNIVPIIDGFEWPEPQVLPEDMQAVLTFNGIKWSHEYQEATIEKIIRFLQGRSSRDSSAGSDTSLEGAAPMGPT

The term inhibition denotes the drop in the measured response relative to a control, in per cent. For the compound `CC(=O)C1(c2ccccc2)CCN(CCC(NC(=O)c2cc(C(F)(F)F)cc(C(F)(F)F)c2)c2ccc(Cl)c(Cl)c2)CC1` (stereo not drawn), the growth inhibition in test [1] is 82% (active); in [4], 91% (active). In addition, the inhibition in test [2] is 9% (inactive); in test [3], 2% (inactive). The result in test [5], in test [6], in test [7] and in test [8] was inactive.

For `COC(=O)c1ccc(CC(C)NCC(O)c2cccc3ccccc23)cc1` (stereo not drawn), the growth inhibition in test [1] is 82% (active); in test [4], 96% (active). The inhibition in test [2] is 3% (inactive); in [3] it was 4% (inactive). Also, the outcome in test [5], in test [6], in test [7] and in [8] was inactive.

For `NCc1cccc(-c2cccc(CN(C(=O)Nc3ccccc3)C3CCN(Cc4ccccc4)CC3)c2)c1`, the growth inhibition was 8% (inactive) in test [1] and 99% (active) in [4]. The inhibition in [2] was 3% (inactive); in [3], -2% (inactive). The result in [5], in test [6], in test [7] and in [8] was inactive.

`CC(=O)C1(c2ccccc2)CCN(CCC2(c3ccc(Cl)c(Cl)c3)CN(C(=O)Nc3cccc(C(F)(F)F)c3)CCO2)CC1` (stereo not drawn): the growth inhibition was 66% (active) in [1] and 95% (active) in test [4]. The inhibition was 24% (inactive) in test [2] and 8% (inactive) in [3]. Moreover, the outcome in test [5], in [6], in [7] and in [8] was inactive.

What is called viability is a read-out of living cells in per cent, often relative to untreated cells. By AC50 is commonly meant the concentration giving half of the maximal activity seen. Regarding `CC(O)(CS(=O)(=O)c1ccc(F)cc1)C(=O)Nc1ccc(C#N)c(C(F)(F)F)c1` (stereo not drawn), in test [9], the parasite load remaining was 85.6% (inactive) and 26.5% (inactive). Besides, the viability in test [9] is 71.8% and 108%. Besides, the figures for the inhibition in test [10], in [13] and in test [14] were 0% (inactive), 0.4% (inactive) and -0.87% (inactive), respectively. For the same compound, the fluorescence ratio (interference) in [11] is 1 (inactive). Moreover, the values for the fluorescence ratio in test [12] and in test [15] were 1 (inactive) and 0.95 (inactive), respectively. For the same compound, the z-score in [16] was 0.117 (inactive); in [26] (MELAS cybrid survival, CellTiter-Glo 48 h, stronger effect = higher value), -0.358 (inactive) and -0.11 (inactive) and 0.746 (inactive); in test [26] (Rieske KO mouse fibroblast survival, CellTiter-Glo 72 h) it was 0.621 and -0.29 and 0.356; in test [28], -0.24 (inactive) and -0.44 (inactive) and 0.235 (inactive). Moreover, the mean signal in test [17] is 225 (inactive). In addition, the red/green cell ratio (normalised) in test [18] (actives lie on both sides) is 1.31 (inactive). Also, the results for the normalised cell number in test [18] (measured here: epithelial PC-3E GFP cell survival) and in test [18] (measured here: mesenchymal TEM4-18 mCherry cell survival) were 0.64 and 0.84, respectively. In addition, the AC50 is 9.35 µM (active) in test [19] and 13.2 µM (active) in test [20]. For the same compound, the compound was classed as inactive in test [21], in test [22], in test [23] and in [25]. In test [24], this compound displayed an SSMD of 2.85. Also, in test [24], the cell count was 7580. For the same compound, in [24], the plate-normalised HSF1 focus index is 1.1 (inactive). Also, the remaining NAD in test [27] was 10 nM (inactive). Further, the log fold change Tl+ flux with F380Y is -0.0003 (inactive); in the test on F380Y/beta1, 0.0749 (inactive); in the test with F380Y/beta2Delta, -0.0358 (inactive); in the test on F380Y/beta4 it was -0.0644 (inactive); in test [29], 0.0529 (inactive); in the test on R275C, -0.0123 (inactive). Besides, the log fold change Tl+ flux was 0.266 (active) in the test with R275C/beta1, 0.179 (active) in the test on R275C/beta2Delta, 0.0752 (inactive) with R275C/beta4 and -0.00212 (inactive) in the test with R275C/Slo1WT/beta2.
